Measurements as given in the supplement of paper PMC7156485.
± gives the standard deviation of the averaged measurements.

How the values were obtained:
Settings in all cases: concentration: 10 µM; 24 h
HCC1569 [1] = assay: cell number relative to DMSO (% of DMSO); higher = more cells (less growth inhibition / toxicity)
Summary of the method: (§1)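 HCC1569 and TDF cells (800 per well, 384-well plates, RPMI with 10% FBS) were treated with compounds at 10 µM for 24 h at 37 °C, in triplicate. Cells were fixed in 3.7% formaldehyde and stained with a rabbit anti-H1.0 antibody, an AlexaFluor 647 secondary and DAPI; six fields per well were imaged at ×10. H1.0 nuclear intensity or cell number is expressed as percent of the plate DMSO control, taking the median of replicates. HCC1569 values were smoothed for positional effects.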

TDF [2] = assay: as above
Summary of the method: as §1

TDF [3] = assay: H1.0 immunofluorescence intensity relative to DMSO (% of DMSO); higher = stronger H1.0 induction, active = 120 or more
Summary of the method: as §1

HCC1569 [4] = assay: H1.0 immunofluorescence intensity relative to DMSO (% of DMSO); higher = stronger H1.0 induction, active = 140 or more
Summary of the method: as §1
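Throughout, for H1.0 immunofluorescence intensity relative to DMSO: TDF is a line of transformed human dermal fibroblasts of mesenchymal origin.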
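Throughout, for cell number relative to DMSO: TDF denotes transformed human dermal fibroblasts of mesenchymal origin.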

Compound | cell number (HCC1569 [1]) | cell number (TDF [2]) | H1.0 immunofluorescence intensity (TDF [3]) | H1.0 immunofluorescence intensity (HCC1569 [4])
NC(=NCCCC(N)C(=O)O)N[N+](=O)[O-] [NG-Nitro-L-arginine] | 104 | 96.7 | 89.6 (inactive) | 90 (inactive)
CS(=N)(=O)CCC(N)C(=O)O [L-Methionine sulfoximine] | 103 | 94 | 92.5 (inactive) | 98.4 (inactive)
CCC1(C2OC(C3OC(O)(CO)C(C)CC3C)CC2C)CCC(C2(C)CCC3(CC(O)C(C)C(C(C)C(OC)C(C)C(=O)[O-])O3)O2)O1.[Na+] (configuration not stated) [Monensin] | 90.4 | 74.5 | 120 (active) | 186 (active)
COc1ccc(C(=O)c2c(C)n(CCN3CCOCC3)c3cc(I)ccc23)cc1 | 85.1 | 82.3 | 108 (inactive) | 128 (inactive)
CC12CCC3C(CCC4(O)CC(O)CCC34C=O)C1(O)CCC2C1=CC(=O)OC1 (configuration not stated) [Strophantidin] | 67 | 56.2 | 123 (active) | 115 (inactive)
Cc1cc(C2CCCN2C)on1 (configuration not stated) | 102 | 102 | 90.2 (inactive) | 88.1 (inactive)
CC(C)(C)c1cc(C=C(C#N)C#N)cc(Br)c1O | 99.2 | 99.1 | 110 (inactive) | 99.8 (inactive)
CN1C2CCCC1CC(=O)C2.Cl | 98.6 | 89.2 | 108 (inactive) | 94.5 (inactive)
O=C(O)C(=O)c1cn(Cc2ccccc2)c2ccc(-c3ccc(OC(F)(F)F)cc3)cc12 | 99.9 | 106 | 94 (inactive) | 99.4 (inactive)
CCNC(=O)C[C@@H]1N=C(c2ccc(Cl)cc2)c2cc(OC)ccc2-n2c(C)nnc21 | 86.4 | 71.9 | 141 (active) | 198 (active)
COc1cc2c(c(OC)c1OC)-c1ccc(OC)c(=O)cc1C(NC(C)=O)CC2 (configuration not stated) [Colchicine] | 57.57 ± 0.52 | 9.12 ± 1.6 | 168 (active) | 132 (inactive)
COc1ccc2c(c1)C13CCCCC1C(C2)N(C)CC3 (configuration not stated) [Dextromethorphan] | 103 | 103 | 102 (inactive) | 107 (inactive)
CCC1C=CC=CCC(C)C(O)C(C)(O)C(=O)C(C)C(O)C(C)C(=O)C(C)C(O)C(C)C=CC(=O)OC2C(C)C(CC1)OC1(CCC(C)C(CC(C)O)O1)C2C (configuration not stated) [Oligomycin A] | 79.8 ± 16 | 87 ± 27 | 93.9 (inactive) | 114 (inactive)
